High-throughput results deposited in PubChem by National Center for Advancing Translational Sciences (NCATS).
Most compounds without a hit are left out; they make up all but 19% or so of the library.
TDP1 cell noCPT – qHTS for Inhibitors of human tyrosyl-DNA phosphodiesterase 1 (TDP1): qHTS in cells in absence of CPT | DT40 Tdp1-/- hTDP1 cells, no CPT, ATP luminescence, 48 h | Potency, µM (titrated, usually from 46.2 µM), for inactives: at the top dose activity change, negative = growth inhibition, usual class: inhibitors | 420,000 compounds, 15% hits | AID 686978, 2013; note: potency is the fitted concentration of half-maximal effect; % is set by controls: 0 for no effect and ±100 for the full control effect; nearly all actives have a fitted effect of over 55% in size
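Growth kinetics read by CellTiter-Glo luminescence after ≥48 hr at 37 °C. Cells: DT40 Tdp1-/- stably carrying human TDP1, 400 per well, compound exposure in the absence of CPT (DMSO vehicle).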
TGFb SMAD3 inh – inhibitors of TGF-b signaling; HepG2 CAGA-GFP TGF-b/SMAD3 reporter, GFP fluorescence, 18 h; TGF-beta stimulated, 500 pg/mL final; Potency, µM (top dose mostly 46.1 µM), inactives show at the top dose activity, negative = inhibition, actives largely listed as inhibitors; 410,000 compounds, 1.2% hits; note: potency is the fitted concentration of half-maximal effect; % is set by controls: 0 for no effect and ±100 for the full control effect; nearly all actives have a fitted effect of over 65% in size
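Smad-responsive CAGA-GFP expression was quantified in HEPG2 cells exposed to compounds and 500 pg/mL final TGF-beta for 18 h at 37 degrees C; unstimulated wells defined full inhibition.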
IL1B secr inh – inhibitors of inflammasome signaling (IL-1 beta secretion); THP-1 LPS/ATP IL-1B secretion, AlphaLISA, 16 h; active compounds read low; activity change, % at 57.5 µM; 360,000 compounds, 4.7% hits; AID 743279; in the data active = activity change below about -50%; inconclusive = mostly about -30% to -49%; note: % is set by controls: 0 for no effect and ±100 for the full control effect
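THP-1 cells pretreated 1 hr with compounds (up to 57.5 uM final), then stimulated with LPS (250 ng/mL final) plus ATP (1.25 mM final); secreted IL-1B measured by AlphaLISA after 16 hr, decreased signal indicating inhibition.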
ASM inhibitor – blocks human secretory acid sphingomyelinase; placental ASM, HMU-PC fluorogenic substrate, 60 min; 340,000 compounds, 0.006% hits; P17405; Potency, µM (titrated, usually from 57.5 µM), for the others: at the highest dose activity change, negative = inhibition, usual class: inhibitors; note: potency is the fitted concentration of half-maximal effect
Target sequence (P17405 47-631 limits assumed): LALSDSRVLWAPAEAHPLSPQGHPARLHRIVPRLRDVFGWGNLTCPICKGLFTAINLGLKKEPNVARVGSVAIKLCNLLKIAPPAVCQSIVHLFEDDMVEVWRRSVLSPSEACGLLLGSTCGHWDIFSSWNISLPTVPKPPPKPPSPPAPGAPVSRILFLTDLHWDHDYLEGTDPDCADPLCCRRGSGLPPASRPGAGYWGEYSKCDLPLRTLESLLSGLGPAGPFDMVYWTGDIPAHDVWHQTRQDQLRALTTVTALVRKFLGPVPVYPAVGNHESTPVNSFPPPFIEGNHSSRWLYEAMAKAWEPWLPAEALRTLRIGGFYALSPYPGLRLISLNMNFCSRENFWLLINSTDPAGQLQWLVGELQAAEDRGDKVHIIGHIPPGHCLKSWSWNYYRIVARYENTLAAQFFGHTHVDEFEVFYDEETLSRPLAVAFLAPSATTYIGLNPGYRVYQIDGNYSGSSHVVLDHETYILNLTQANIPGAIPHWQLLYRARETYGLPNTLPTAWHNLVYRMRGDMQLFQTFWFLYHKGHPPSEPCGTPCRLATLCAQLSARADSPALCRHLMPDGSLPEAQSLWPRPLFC
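Fluorescence read-out (Ex 386 nm, Em 447 nm) after stopping the reaction at pH 10. Enzyme: ASM from human placenta; substrate HMU-PC0, 9 uM final; 60 min, 37 °C. Compound preincubation 10 min, ambient temperature.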
HepG2 viability – counter-screen for TGF-b inhibitors: cytotoxicity in HepG2 cells; HepG2 CAGA-GFP viability, ATP luminescence, 18 h; 410,000 compounds, 0.76% hits; Potency, µM (top dose mostly 46.1 µM), for the others: at the top dose activity change, negative = cytotoxicity, hits mostly cytotoxic; note: potency is the fitted concentration of half-maximal effect
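HepG2 CAGA-GFP cells (1000/well, DMEM with 1% FBS) received compound, then TGF-beta at 500 pg/mL final, and were incubated 18 hours at 37 degrees C. Viability was read by CellTiter-Glo luminescence. Media-only wells were set as complete cell-killing and DMSO as no toxicity.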
TDP1 cell CPT – growth inhibition of DT40 Tdp1-/-;hTDP1 cells with camptothecin (screen for TDP1 inhibitors); chicken DT40 Tdp1-/-;hTDP1 cells + 20 nM CPT, ATP luminescence, 48 h; Potency, µM (highest dose often 46.2 µM), without a hit: at the highest dose activity change, negative = growth inhibition, actives largely listed as inhibitors; 420,000 compounds, 12% hits; AID 686979; note: potency is the fitted concentration of half-maximal effect; % is set by controls: 0 for no effect and ±100 for the full control effect; nearly all actives have a fitted effect of over 55% in size
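Cell growth measured by CellTiter-Glo luminescence after a minimum 48 h, 37 C compound exposure with 20 nM CPT in Tdp1-knockout DT40 cells stably expressing hTDP1, seeded 400/well; qHTS titration format.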
Starred values were filed as active, the others as inactive; ? = inconclusive; / = no result shown. Unless noted, calls come from the whole dose curve; as a rule, active = well fitted curve in the direction sought with a large enough effect; inconclusive = small, poorly fitted or top-dose-only effect, or another doubt; inactive = no such curve, though single readings can be large; an effect the other way counts as inactive or inconclusive.

SMILES	TDP1 cell noCPT	TGFb SMAD3 inh	IL1B secr inh	ASM inhibitor	HepG2 viability	TDP1 cell CPT
O=C(N1CCN(c2ccccn2)CC1)N1c2ccccc2Sc2ccccc21	0.92µM*	?	34	-3%	-23%	0.73µM*
O=C(CCCn1c(=O)c2ccccc2n(Cc2cccc(Cl)c2)c1=O)NCCc1ccc(Cl)cc1	18µM*	0%	/	/	-23%	?
COc1ccc(COC(=O)c2[nH]c3c(c2C)C(=O)CC(c2ccc(OC)c(OC)c2)C3)cc1 (stereo unspecified)	6.5µM*	-19%	/	/	-20%	9.2µM*
CCOC(=O)c1ccc(N2C(=O)c3n[nH]c(-c4cccs4)c3C2c2ccc(O)c(OC)c2)cc1 (stereo unspecified)	21µM*	?	/	/	-51%	?
C[C@H](NC(CCc1ccccc1)C(=O)O)C(=O)N1CCC[C@H]1C(=O)O (stereo partly specified)	1%	/	/	/	/	8%
COc1cccc(CNC(=O)Cn2c(SCC(=O)Nc3ccc(F)cc3)nc3ccccc32)c1	?	?	/	/	-64%	?
CN(C)CCCNC1=CC(=O)CC(c2ccccc2)C1 (stereo unspecified)	-7%	?	-3	6%	-1%	3%
CCc1c(C)nc(SCCOc2ccc(OC)cc2)[nH]c1=O	?	4%	35	-4%	0.32µM*	?
Cc1ccc(C)c(NC(=O)CN(C)C(=O)c2ccccc2OCc2ccc(Cl)cc2)c1	?	-27%	-68*	-3%	-9%	23µM*
C/C=C/c1cccc(-c2nc(C(=O)N3CCCCC3)cc3c2[C@H](CCO)N(C(=O)NC(C)C)C3)c1	-21%	/	1	/	/	-10%
C/C(=N\NC(=O)c1n[nH]c2c1CCC2)c1ccco1	?	17%	/	-2%	-38%	-22%
O=C(Nc1cccc(S(=O)(=O)N2CCOCC2)c1)c1cc(S(=O)(=O)N2CCOCC2)c(Cl)cc1Cl	?	-19%	-1	-1%	-24%	15µM*
Cc1ccc(CNC(=O)COC(=O)Cc2ccc(-c3ccccc3)cc2)cc1	?	-29%	13	-5%	3%	?
O=C(COC(=O)c1cnccn1)Nc1ncc(C(F)(F)F)cc1Cl	3%	25%	-4	9%	57%	13%
CC(=O)C[C@H](O)CC(=O)[C@@H]1OC(=O)[C@H](C)C/C=C\Cc2ccccc21	-1%	-4%	14	3%	2%	-1%
COc1ccc(-c2nc3ccc(C4=NNC(=O)CC4C)cc3[nH]2)cc1 (stereo unspecified)	13µM*	/	/	/	/	?
O=C(NCCC(=O)N(CCc1ccccc1)Cc1ccccc1)c1ccccc1Cl	23µM*	-8%	-19	4%	-2%	?
Cc1nn(C)c(C)c1CNC(=O)c1cnn2c1NC(c1ccccc1)CC2C(F)(F)F (stereo unspecified)	-21%	-24%	-4	-1%	-17%	?
Cc1cc(C)c(NC(=O)COC(=O)Cc2cccs2)c(C)c1	26%	2%	9	-4%	-11%	9%
COc1ccc(C(=O)N2N=C(c3cccc(OC)c3)CC2(O)C(F)(F)F)cc1 (stereo unspecified)	23µM*	?	?	-13%	-19%	?
CCCC12CN3CC(C)(CN(C1)C3c1cn(CC)c3ccccc13)C2=O (stereo unspecified)	?	-11%	/	/	-3%	?
